Gal4-VP16 FLuc: counter-screen for ROR gamma inhibitors: Gal4-VP16 reporter. Drosophila S2 Gal4-VP16 UAS-luciferase, luminescence, 20 h. Potency, µM (highest dose often 53.6 µM), for inactives: at the highest dose activity, negative = inhibition, usual class: inhibitors. 310,000 tested, 3.5% active;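 further: Gal4-VP16 expression switched on by copper sulfate through the metallothionein promoter; potency means the concentration at half of the fitted maximal effect; on the % scale 0 is the no-effect control and ±100 the full control effect; nearly all actives have a fitted effect of over 50% in size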
RORg inh: inhibitors of mouse ROR gamma transcriptional activity; Drosophila S2 Gal4-RORgamma UAS-luciferase reporter, 20 h; P51450; 310,000 tested, 5.4% active; Potency, µM (top dose mostly 53.6 µM), for the others: at the top dose activity change, negative = inhibition, hits mostly inhibitors; AID 2551; further: potency means the concentration at half of the fitted maximal effect; on the % scale 0 is the no-effect control and ±100 the full control effect; nearly all actives have a fitted effect of over 60% in size
Target sequence (P51450 whole entry, looked up, the tested form may be a part): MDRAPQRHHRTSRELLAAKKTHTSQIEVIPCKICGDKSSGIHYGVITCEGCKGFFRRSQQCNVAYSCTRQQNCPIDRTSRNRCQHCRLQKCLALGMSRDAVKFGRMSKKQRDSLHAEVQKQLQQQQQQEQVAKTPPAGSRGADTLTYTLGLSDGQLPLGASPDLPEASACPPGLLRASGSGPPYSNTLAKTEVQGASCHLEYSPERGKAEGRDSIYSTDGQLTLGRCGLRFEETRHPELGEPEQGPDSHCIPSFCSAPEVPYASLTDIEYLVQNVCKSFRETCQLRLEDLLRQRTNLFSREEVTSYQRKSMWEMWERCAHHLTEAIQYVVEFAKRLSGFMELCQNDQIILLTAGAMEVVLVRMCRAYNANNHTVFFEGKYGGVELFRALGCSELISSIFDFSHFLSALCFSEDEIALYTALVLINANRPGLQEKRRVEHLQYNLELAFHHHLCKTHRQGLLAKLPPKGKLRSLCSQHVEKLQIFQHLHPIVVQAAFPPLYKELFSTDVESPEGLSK
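Stable Schneider cell line, Gal4 DNA-binding domain fused to ROR gamma, UAS-luciferase. Cmpd 1 hr RT → CuSO4 700 uM final → 20 hr RT → luciferase reagent 10 min → luminescence.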
MCF10A rerep: inducers of DNA re-replication in MCF 10A breast cells | MCF 10A DNA re-replication, Hoechst nuclear intensity, 48 h | 350,000 tested, 2.9% active | AID 624296 | Potency, µM (highest dose often 46.1 µM), without a hit: top-dose activity, positive = re-replication, actives largely listed as activators; further: potency means the concentration at half of the fitted maximal effect; % of control where 0% means no effect; nearly all actives have a fitted effect of over 50% in size
SW480 rereplic: inducers of DNA re-replication in SW480 colon cancer cells; AID 624297; 340,000 tested, 1.8% active; Potency, µM (doses to about 46.1 µM), for the others: at the highest dose re-replication activation, hits mostly activators; SW480 DNA re-replication, Hoechst DNA content imaging, 48 h; further: potency means the concentration at half of the fitted maximal effect; % of control where 0% means no effect; nearly all actives have a fitted effect of over 55% in size
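250 cells/well; 23 nL cpd via pin tool; 48 hr, 37 C, 5% CO2; Hoechst 40 min; imager read of total nuclear intensity, ex 405/em 500-530 nm.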
Giardia killer: kills Giardia lamblia; Giardia lamblia trophozoite viability; AID 540267; activity change, % at 7.66 µM, hits read low; 340,000 tested, 0.15% active; in the data active means activity change below about -80%; inconclusive means between about -30% and that limit;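 further: parasites exposed to compound for two days anaerobically before the ATP read; on the % scale 0 is the no-effect control and ±100 the full control effect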
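Trophozoite viability was measured as ATP-dependent luminescence, read 15-30 min after reagent addition. Before that, parasites at 100 cells/well were exposed to compounds for 48 h, anaerobically, at 37 deg C.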
BCR signal inh: chronic active BCR signaling inhibition; ABC-DLBCL IkBa-CBG/CBR reporter, luminescence ratio, 4 h; 340,000 tested, 0.05% active; Potency, µM (top dose mostly 46.1 µM), for inactives: at the top dose activity change, negative = inhibition, hits mostly inhibitors; active means well fitted inhibition curve with a large enough effect in the signal ratio, with a control signal flat, not every such curve was filed as active; inconclusive means small, poorly fitted or top-dose-only effect, or effect the other way, or a change in a side signal; the % refers to the signal ratio;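 further: potency means the concentration at half of the fitted maximal effect; plate controls were basal doxycycline-induced cells for no effect and cells given 10 µM MG132 for full effect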
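Compounds up to 46 uM were incubated four hours with TMD8 cells whose green CBG68 luciferase is fused to IkappaBalpha; red CBR luminescence normalised the signal, and concentration-effect curves were fitted to fusion, red and ratio data.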
* = called active by the depositor; ? = inconclusive; . = no result given; [ ] = remark or other dose. A selection: hits, their analogues and other compounds. The true share with any hit is near 8.3%. Unless noted, the call rests on the fitted dose curve; in most records, active means well fitted curve in the direction sought with a large enough effect; inconclusive means small, poorly fitted or top-dose-only effect, or another doubt; inactive means no such curve, though single readings can be large; an effect the other way counts as inactive or inconclusive.

SMILES | Gal4-VP16 FLuc | RORg inh | MCF10A rerep | SW480 rereplic | Giardia killer | BCR signal inh
CCCOC(=O)Nc1nc2ccccc2o1 | ? | 14µM* | -1% | -21% | -14 | -5%
COc1ccc(CN(Cc2cc3cccc(C)c3n3nnnc23)C(=O)N2CCOCC2)cc1 | 1% | 0% | -1% | ? | -20 | 5%
CC(=O)c1cccc(NC(=O)c2ccc3c(c2)CCN3S(=O)(=O)c2ccccc2)c1 | 13µM* | ? | -5% | -1% | 29 | ?
CCOC(=O)C1=C(c2ccccc2)O/C(=C(/C#N)C(F)(F)F)S1 | 16µM* | 14µM* | . | . | . | ?
COC(=O)c1ccc2nc(-c3ccc4c(c3)OCO4)cn2c1 | ? | ? | 8% | -3% | ? | 11%
Cc1cc(S(=O)(=O)N2CCOCC2)ccc1OCC(=O)NCCCn1ccnc1 | -7% | -30% | 0% | ? | 6 | -10%
COc1ccc(C(=O)NC(=C(Cl)Cl)S(=O)(=O)c2ccc(C)cc2)cc1 | ? | ? | 10µM* | 13µM* | 21 | ?
Cc1cnc(=O)[nH]c1SCc1ccc([N+](=O)[O-])cc1 | -1% | 1% | -6% | -8% | -29 | -4%
Cc1ccc(C)c(-n2c(-c3ccco3)n[nH]c2=S)c1 | . | . | 7% | 9% | -15 | .
S=C1NCN(Cc2ccco2)CN1CCc1ccccc1 | 11µM* | 2.2µM* | -3% | -16% | 2 | -7%
CCOC(=O)C1CCN(c2c(NCCC(C)C)c(=O)c2=O)CC1 | -1% | 1% | 18% | -25% | -11 | -9%
Cc1cc(=O)n2nc(N3CCCC3C(=O)Nc3ccc(C(C)C)cc3)sc2n1 (stereo not drawn) | 0% | -29% | 2% | 3% | 17 | 8%
COc1cccc(NC(=O)c2ccc3c(c2)CCCC3)c1 | -12% | 0% | 0% | -8% | ? | ?
N#C/C(=C\c1coc2ccccc2c1=O)C(N)=S | ? | 13µM* | ? | ? | -5 | ?
CCOC(=O)C1CCN(C(=O)c2cc3cc(Cl)ccc3[nH]2)CC1 | 0% | 25% | -3% | -4% | 12 | ?
COc1cc(/C=N/NC(=O)CSc2cc(C)c(Br)cc2C)ccc1O | -11% | 21% | ? | -2% | -2 | ?
CCOC(=O)CN1NC2(CCCCCCC2)NC1=S | -18% | 4µM* | -2% | -14% | 10 | 0%
O=C(c1csnn1)N1CCC2(CC1)CCN(c1cccc(-c3ccccc3)c1)CC2 | -10% | 37% | . | . | . | .
Cc1ccc(NC(=S)N2CCCC2)cc1Cl | ? | 16µM* | -2% | 4% | 9 | 2%
COc1ccccc1C(=O)Nc1nnc(-c2ccc(F)cc2)o1 | 11µM* | 7.9µM* | -5% | -18% | 6 | ?
N#Cc1c(NC(=O)CSc2ncn[nH]2)sc2c1CCCCC2 | 0.16µM* | 0.4µM* | -1% | ? | 10 | ?
CCOC(=O)c1ccc(-n2ccnc2)c(NC(=O)c2ccc(Cl)cc2)c1 | 2% | 7% | 4% | -70% | 11 | 0%
COc1ccc(-c2nc(CN3CCC(C(=O)N4CCOCC4)CC3)c(C)o2)cc1C | ? | 19% | -1% | 10µM* | -4 | ?
CC(C)(C)OC(=O)NC(Cc1ccccc1)C(=O)N1CCC(C(=O)NCC(=O)Nc2ccc(F)cc2)CC1 (stereo not drawn) | 6% | 20% | 8% | -16% | 2 | ?
COc1ccc(C(=O)NC(=S)Nc2cccc(Cl)c2N2CCOCC2)cc1[N+](=O)[O-] | 5µM* | 1.8µM* | -4% | 7.3µM* | 5 | 5%
SMILES | Gal4-VP16 FLuc | RORg inh | MCF10A rerep | SW480 rereplic | Giardia killer | BCR signal inh
C=CCOc1c(/C=N\NC(N)=O)cccc1OC | -2% | 5% | 12% | ? | 14 | -7%
CC(C)[C@H](NC(=O)OC(C)(C)C)c1nnc(SCC(=O)Nc2ccc(Br)cc2)o1 | 32µM* | 2.5µM* | 9% | -5% | 0 | 2%
CSc1ccc(Cc2ccc(Cl)cc2Cl)nn1 | -2% | 14% | -184%[0.0737 µM] | -11% | -5 | 4%
COc1ccc(NC(=S)NCc2cccnc2)cc1 | -21% | -1% | 8% | 5% | -16 | 7%
O=C(O)c1cc([N+](=O)[O-])c(Sc2nc3ccccc3[nH]2)c([N+](=O)[O-])c1 | 3% | ? | 1% | ? | -1 | 1%
CC1CCCC(NC(=O)COC(=O)CCC2CCCC2)C1C (stereo not drawn) | 0.56µM* | -6% | -1% | 0% | 9 | 2%
S=c1[nH]nc(COc2ccccc2)n1/N=C/c1ccc(Cl)cc1 | -16% | ? | ? | 9% | 13 | 7%
O=C1COc2ccc3ccccc3c21 | 6% | -17% | -1% | -2% | -11 | 0%
CCCCC1(C)Cc2ccccc2C(=S)N1 (stereo not drawn) | 5.6µM* | 1µM* | 5% | ? | -2 | 0%
O=C(NN=Cc1ccccc1O)C1CC1 | . | . | -6% | ? | 6 | .
COc1cccc2cc(-c3n[nH]c(=S)n3C)oc12 | -19%[10 µM] | 3.5µM* | -1% | 15% | 22 | 3%
Cc1ccc(NC(=O)c2sc3nc4c(c(-c5ccco5)c3c2N)CCC4)cc1 | -11% | ? | 1.8µM* | 13% | -1 | -1%
CCOc1cc2[nH]c(=S)n(CCN3CCC(C)CC3)c(=O)c2cc1OCC | -3% | -19% | 5% | -1% | 2 | -26%
COc1ccc2[nH]c(C)c(CCNC(=S)Nc3ccccc3C)c2c1 | ? | ? | ? | ? | -1 | 4%
Cc1ccc(C(=O)Nc2ccc3c(c2)OCCO3)cc1 | 10µM* | 10µM* | 0% | 8% | ? | ?
C/C(=N\N=C1\NC(=O)C(CC(=O)O)S1)c1ccccn1 (stereo not drawn) | 4% | -28% | 0% | ? | -9 | 1%
CCCn1c2ccccc2c2nc3ccccc3nc21 | 13% | 4% | 22µM* | ? | -10 | ?
Cn1c([N+](=O)[O-])cnc1COC(N)=O | -13% | 3% | 1% | -24% | -90* | -14%
Fc1ccc(C2C3=C(Nc4ncnn42)c2ccccc2OC3c2ccncc2)cc1 (stereo not drawn) | 0% | -19% | 23% | 16% | -9 | ?
Cc1cccc(NCC(=O)NNC(=S)Nc2ccccc2)c1 | ? | 11µM* | 2% | -8% | 1 | 4%
